# Laboratory results reported in publication PMC11006913.
# Experiments:
# Assay in all cases: PBM; 200 nM protein, PBS
# Conditions in all cases: dsDNA, one strand shown
# [1] = target: PROP1 (Homo sapiens, UniProt O75360 56-141)
# [2] = target: PROP1 (Homo sapiens, UniProt O75360 56-141, R99H)
# [3] = target: PROP1 (Homo sapiens, UniProt O75360 56-141, F88S)
# [4] = target: HESX1 (Homo sapiens, UniProt Q9UBX0 95-180, R109Q)
# [5] = target: VAX1 (Homo sapiens, UniProt Q5SQQ9 86-172)
# [6] = target: VAX1 (Homo sapiens, UniProt Q5SQQ9 86-172, T142I)
# VAX1 (Homo sapiens, UniProt Q5SQQ9 86-172, T142I), sequence (Q5SQQ9 86-172 T142I): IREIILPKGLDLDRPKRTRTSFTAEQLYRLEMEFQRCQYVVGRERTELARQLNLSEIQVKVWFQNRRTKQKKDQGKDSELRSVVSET
# [7] = target: VAX1 (Homo sapiens, UniProt Q5SQQ9 86-172, K157R)
# VAX1 (Homo sapiens, UniProt Q5SQQ9 86-172, K157R), sequence (Q5SQQ9 86-172 K157R): as the sequence (Q5SQQ9 86-172 T142I) above, with I57T, K72R counted along it
# PROP1 (Homo sapiens, UniProt O75360 56-141, F88S), sequence (O75360 56-141 F88S): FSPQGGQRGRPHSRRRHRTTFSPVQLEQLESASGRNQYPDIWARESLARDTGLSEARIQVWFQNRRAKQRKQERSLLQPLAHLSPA
# VAX1 (Homo sapiens, UniProt Q5SQQ9 86-172), sequence (Q5SQQ9 86-172): as the sequence (Q5SQQ9 86-172 T142I) above, with I57T counted along it
# PROP1 (Homo sapiens, UniProt O75360 56-141, R99H), sequence (O75360 56-141 R99H): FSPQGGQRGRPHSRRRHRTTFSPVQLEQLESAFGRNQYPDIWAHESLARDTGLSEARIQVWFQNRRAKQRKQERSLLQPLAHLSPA
# PROP1 (Homo sapiens, UniProt O75360 56-141), sequence (O75360 56-141): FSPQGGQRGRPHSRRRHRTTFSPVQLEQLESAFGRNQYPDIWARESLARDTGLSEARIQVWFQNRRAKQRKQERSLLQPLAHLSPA
# HESX1, sequence (Q9UBX0 95-180 R109Q): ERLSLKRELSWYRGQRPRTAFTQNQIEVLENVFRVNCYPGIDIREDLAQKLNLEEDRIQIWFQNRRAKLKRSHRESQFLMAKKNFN
sequence,measurement,setting,value
AAAAATTT,binding signal,[1],"8.27 upbm affinity estimate (log intensity, higher = more binding, comparable within an allelic series)"
same,binding signal,[2],"7.95 upbm affinity estimate (log intensity, higher = more binding, comparable within an allelic series)"
same,binding signal,[3],"7.46 upbm affinity estimate (log intensity, higher = more binding, comparable within an allelic series)"
AGGGCCGC,binding signal,[1],"6.72 upbm affinity estimate (log intensity, higher = more binding, comparable within an allelic series)"
same,binding signal,[2],"6.82 upbm affinity estimate (log intensity, higher = more binding, comparable within an allelic series)"
same,binding signal,[3],"6.5 upbm affinity estimate (log intensity, higher = more binding, comparable within an allelic series)"
CTCTGGAA,binding signal,[1],"6.65 upbm affinity estimate (log intensity, higher = more binding, comparable within an allelic series)"
same,binding signal,[2],"6.87 upbm affinity estimate (log intensity, higher = more binding, comparable within an allelic series)"
same,binding signal,[3],"6.91 upbm affinity estimate (log intensity, higher = more binding, comparable within an allelic series)"
CCCGGGAA,binding signal,[1],"6.78 upbm affinity estimate (log intensity, higher = more binding, comparable within an allelic series)"
same,binding signal,[2],"6.79 upbm affinity estimate (log intensity, higher = more binding, comparable within an allelic series)"
same,binding signal,[3],"6.66 upbm affinity estimate (log intensity, higher = more binding, comparable within an allelic series)"
GCTCCTCC,binding signal,[1],"6.62 upbm affinity estimate (log intensity, higher = more binding, comparable within an allelic series)"
same,binding signal,[2],"6.55 upbm affinity estimate (log intensity, higher = more binding, comparable within an allelic series)"
same,binding signal,[3],"6.45 upbm affinity estimate (log intensity, higher = more binding, comparable within an allelic series)"
CTCAGCGC,binding signal,[1],"6.82 upbm affinity estimate (log intensity, higher = more binding, comparable within an allelic series)"
same,binding signal,[2],"6.86 upbm affinity estimate (log intensity, higher = more binding, comparable within an allelic series)"
same,binding signal,[3],"6.88 upbm affinity estimate (log intensity, higher = more binding, comparable within an allelic series)"
AGAGCCGG,binding signal,[1],"6.81 upbm affinity estimate (log intensity, higher = more binding, comparable within an allelic series)"
same,binding signal,[2],"6.67 upbm affinity estimate (log intensity, higher = more binding, comparable within an allelic series)"
same,binding signal,[3],"6.47 upbm affinity estimate (log intensity, higher = more binding, comparable within an allelic series)"
CCAGGGTC,binding signal,[1],"6.75 upbm affinity estimate (log intensity, higher = more binding, comparable within an allelic series)"
same,binding signal,[2],"6.85 upbm affinity estimate (log intensity, higher = more binding, comparable within an allelic series)"
same,binding signal,[3],"6.62 upbm affinity estimate (log intensity, higher = more binding, comparable within an allelic series)"
CCTGTTAG,binding signal,[1],"8.32 upbm affinity estimate (log intensity, higher = more binding, comparable within an allelic series)"
same,binding signal,[2],"8.15 upbm affinity estimate (log intensity, higher = more binding, comparable within an allelic series)"
same,binding signal,[3],"7.19 upbm affinity estimate (log intensity, higher = more binding, comparable within an allelic series)"
AGCCTGGC,binding signal,[1],"6.55 upbm affinity estimate (log intensity, higher = more binding, comparable within an allelic series)"
same,binding signal,[2],"6.87 upbm affinity estimate (log intensity, higher = more binding, comparable within an allelic series)"
same,binding signal,[3],"6.67 upbm affinity estimate (log intensity, higher = more binding, comparable within an allelic series)"
GTGCGCCA,binding signal,[1],"6.79 upbm affinity estimate (log intensity, higher = more binding, comparable within an allelic series)"
same,binding signal,[2],"6.83 upbm affinity estimate (log intensity, higher = more binding, comparable within an allelic series)"
same,binding signal,[3],"6.75 upbm affinity estimate (log intensity, higher = more binding, comparable within an allelic series)"
CCGATGGC,binding signal,[1],"6.65 upbm affinity estimate (log intensity, higher = more binding, comparable within an allelic series)"
same,binding signal,[2],"6.61 upbm affinity estimate (log intensity, higher = more binding, comparable within an allelic series)"
same,binding signal,[3],"6.61 upbm affinity estimate (log intensity, higher = more binding, comparable within an allelic series)"
ATATTTGC,binding signal,[1],"8.36 upbm affinity estimate (log intensity, higher = more binding, comparable within an allelic series)"
same,binding signal,[2],"7.99 upbm affinity estimate (log intensity, higher = more binding, comparable within an allelic series)"
same,binding signal,[3],"7.34 upbm affinity estimate (log intensity, higher = more binding, comparable within an allelic series)"
AGCTCCCG,binding signal,[1],"6.72 upbm affinity estimate (log intensity, higher = more binding, comparable within an allelic series)"
same,binding signal,[2],"6.63 upbm affinity estimate (log intensity, higher = more binding, comparable within an allelic series)"
same,binding signal,[3],"6.46 upbm affinity estimate (log intensity, higher = more binding, comparable within an allelic series)"
GGTAAATA,binding signal,[1],"8.63 upbm affinity estimate (log intensity, higher = more binding, comparable within an allelic series)"
same,binding signal,[2],"8.23 upbm affinity estimate (log intensity, higher = more binding, comparable within an allelic series)"
same,binding signal,[3],"7.4 upbm affinity estimate (log intensity, higher = more binding, comparable within an allelic series)"
TGATTACA,binding signal,[1],"9.42 upbm affinity estimate (log intensity, higher = more binding, comparable within an allelic series)"
same,binding signal,[2],"8.57 upbm affinity estimate (log intensity, higher = more binding, comparable within an allelic series)"
same,binding signal,[3],"7.5 upbm affinity estimate (log intensity, higher = more binding, comparable within an allelic series)"
GCTCGGAC,binding signal,[1],"6.55 upbm affinity estimate (log intensity, higher = more binding, comparable within an allelic series)"
same,binding signal,[2],"6.66 upbm affinity estimate (log intensity, higher = more binding, comparable within an allelic series)"
same,binding signal,[3],"6.68 upbm affinity estimate (log intensity, higher = more binding, comparable within an allelic series)"
AATCTATA,binding signal,[1],"8.79 upbm affinity estimate (log intensity, higher = more binding, comparable within an allelic series)"
same,binding signal,[2],"8.14 upbm affinity estimate (log intensity, higher = more binding, comparable within an allelic series)"
same,binding signal,[3],"7.56 upbm affinity estimate (log intensity, higher = more binding, comparable within an allelic series)"
GGCTGACC,binding signal,[1],"6.72 upbm affinity estimate (log intensity, higher = more binding, comparable within an allelic series)"
same,binding signal,[2],"6.74 upbm affinity estimate (log intensity, higher = more binding, comparable within an allelic series)"
same,binding signal,[3],"6.56 upbm affinity estimate (log intensity, higher = more binding, comparable within an allelic series)"
GATAGTTA,binding signal,[1],"8.6 upbm affinity estimate (log intensity, higher = more binding, comparable within an allelic series)"
same,binding signal,[2],"8.09 upbm affinity estimate (log intensity, higher = more binding, comparable within an allelic series)"
same,binding signal,[3],"7.39 upbm affinity estimate (log intensity, higher = more binding, comparable within an allelic series)"
GTCTCGAA,binding signal,[1],"6.78 upbm affinity estimate (log intensity, higher = more binding, comparable within an allelic series)"
same,binding signal,[2],"6.8 upbm affinity estimate (log intensity, higher = more binding, comparable within an allelic series)"
same,binding signal,[3],"7.1 upbm affinity estimate (log intensity, higher = more binding, comparable within an allelic series)"
AGACCGTC,binding signal,[1],"6.82 upbm affinity estimate (log intensity, higher = more binding, comparable within an allelic series)"
same,binding signal,[2],"6.83 upbm affinity estimate (log intensity, higher = more binding, comparable within an allelic series)"
same,binding signal,[3],"6.81 upbm affinity estimate (log intensity, higher = more binding, comparable within an allelic series)"
TCCAATCA,binding signal,[1],"8.66 upbm affinity estimate (log intensity, higher = more binding, comparable within an allelic series)"
same,binding signal,[2],"8.18 upbm affinity estimate (log intensity, higher = more binding, comparable within an allelic series)"
same,binding signal,[3],"7.02 upbm affinity estimate (log intensity, higher = more binding, comparable within an allelic series)"
GCCTGCGA,binding signal,[1],"6.74 upbm affinity estimate (log intensity, higher = more binding, comparable within an allelic series)"
same,binding signal,[2],"6.64 upbm affinity estimate (log intensity, higher = more binding, comparable within an allelic series)"
same,binding signal,[3],"6.59 upbm affinity estimate (log intensity, higher = more binding, comparable within an allelic series)"
CGATGCCC,binding signal,[1],"6.76 upbm affinity estimate (log intensity, higher = more binding, comparable within an allelic series)"
same,binding signal,[2],"6.86 upbm affinity estimate (log intensity, higher = more binding, comparable within an allelic series)"
same,binding signal,[3],"6.71 upbm affinity estimate (log intensity, higher = more binding, comparable within an allelic series)"
AATTGGCG,binding signal,[1],"9.12 upbm affinity estimate (log intensity, higher = more binding, comparable within an allelic series)"
same,binding signal,[2],"8.88 upbm affinity estimate (log intensity, higher = more binding, comparable within an allelic series)"
same,binding signal,[3],"7.29 upbm affinity estimate (log intensity, higher = more binding, comparable within an allelic series)"
CCTTCGGC,binding signal,[1],"6.66 upbm affinity estimate (log intensity, higher = more binding, comparable within an allelic series)"
same,binding signal,[2],"6.64 upbm affinity estimate (log intensity, higher = more binding, comparable within an allelic series)"
same,binding signal,[3],"6.53 upbm affinity estimate (log intensity, higher = more binding, comparable within an allelic series)"
GGCCACCA,binding signal,[1],"6.96 upbm affinity estimate (log intensity, higher = more binding, comparable within an allelic series)"
same,binding signal,[2],"6.82 upbm affinity estimate (log intensity, higher = more binding, comparable within an allelic series)"
same,binding signal,[3],"6.75 upbm affinity estimate (log intensity, higher = more binding, comparable within an allelic series)"
GGATGCAC,binding signal,[1],"6.71 upbm affinity estimate (log intensity, higher = more binding, comparable within an allelic series)"
same,binding signal,[2],"6.74 upbm affinity estimate (log intensity, higher = more binding, comparable within an allelic series)"
same,binding signal,[3],"6.83 upbm affinity estimate (log intensity, higher = more binding, comparable within an allelic series)"
ATCTTAAC,binding signal,[1],"8.34 upbm affinity estimate (log intensity, higher = more binding, comparable within an allelic series)"
same,binding signal,[2],"7.85 upbm affinity estimate (log intensity, higher = more binding, comparable within an allelic series)"
same,binding signal,[3],"7.45 upbm affinity estimate (log intensity, higher = more binding, comparable within an allelic series)"
CGCGTCCC,binding signal,[1],"6.69 upbm affinity estimate (log intensity, higher = more binding, comparable within an allelic series)"
same,binding signal,[2],"6.77 upbm affinity estimate (log intensity, higher = more binding, comparable within an allelic series)"
same,binding signal,[3],"6.52 upbm affinity estimate (log intensity, higher = more binding, comparable within an allelic series)"
CCGCACCC,binding signal,[1],"6.68 upbm affinity estimate (log intensity, higher = more binding, comparable within an allelic series)"
same,binding signal,[2],"6.9 upbm affinity estimate (log intensity, higher = more binding, comparable within an allelic series)"
same,binding signal,[3],"6.69 upbm affinity estimate (log intensity, higher = more binding, comparable within an allelic series)"
GGCATGAC,binding signal,[1],"6.69 upbm affinity estimate (log intensity, higher = more binding, comparable within an allelic series)"
same,binding signal,[2],"6.75 upbm affinity estimate (log intensity, higher = more binding, comparable within an allelic series)"
same,binding signal,[3],"6.7 upbm affinity estimate (log intensity, higher = more binding, comparable within an allelic series)"
AGTCTGCG,binding signal,[1],"6.67 upbm affinity estimate (log intensity, higher = more binding, comparable within an allelic series)"
same,binding signal,[2],"6.73 upbm affinity estimate (log intensity, higher = more binding, comparable within an allelic series)"
same,binding signal,[3],"6.68 upbm affinity estimate (log intensity, higher = more binding, comparable within an allelic series)"
GTCAGGAC,binding signal,[1],"6.88 upbm affinity estimate (log intensity, higher = more binding, comparable within an allelic series)"
same,binding signal,[2],"6.96 upbm affinity estimate (log intensity, higher = more binding, comparable within an allelic series)"
same,binding signal,[3],"6.86 upbm affinity estimate (log intensity, higher = more binding, comparable within an allelic series)"
AAGGGAGT,binding signal,[1],"6.58 upbm affinity estimate (log intensity, higher = more binding, comparable within an allelic series)"
same,binding signal,[2],"6.7 upbm affinity estimate (log intensity, higher = more binding, comparable within an allelic series)"
same,binding signal,[3],"6.82 upbm affinity estimate (log intensity, higher = more binding, comparable within an allelic series)"
CGCGGTCC,binding signal,[1],"6.77 upbm affinity estimate (log intensity, higher = more binding, comparable within an allelic series)"
same,binding signal,[2],"6.82 upbm affinity estimate (log intensity, higher = more binding, comparable within an allelic series)"
same,binding signal,[3],"6.49 upbm affinity estimate (log intensity, higher = more binding, comparable within an allelic series)"
AATCAATT,binding signal,[4],"8.86 upbm affinity estimate (log intensity, higher = more binding, comparable within an allelic series)"
AACTAAGC,binding signal,[5],"9.21 upbm affinity estimate (log intensity, higher = more binding, comparable within an allelic series)"
ATCAACGG,binding signal,[5],"9.55 upbm affinity estimate (log intensity, higher = more binding, comparable within an allelic series)"
ATTTCTAG,binding signal,[5],"9.13 upbm affinity estimate (log intensity, higher = more binding, comparable within an allelic series)"
same,binding signal,[6],"8.86 upbm affinity estimate (log intensity, higher = more binding, comparable within an allelic series)"
CCTGCAGA,binding signal,[5],"7.26 upbm affinity estimate (log intensity, higher = more binding, comparable within an allelic series)"
same,binding signal,[6],"7.33 upbm affinity estimate (log intensity, higher = more binding, comparable within an allelic series)"
same,binding signal,[7],"7.23 upbm affinity estimate (log intensity, higher = more binding, comparable within an allelic series)"
ATATTACC,binding signal,[5],"11.5 upbm affinity estimate (log intensity, higher = more binding, comparable within an allelic series)"
same,binding signal,[6],"11.2 upbm affinity estimate (log intensity, higher = more binding, comparable within an allelic series)"
same,binding signal,[7],"11.4 upbm affinity estimate (log intensity, higher = more binding, comparable within an allelic series)"
ATATGGAC,binding signal,[5],"9.25 upbm affinity estimate (log intensity, higher = more binding, comparable within an allelic series)"
same,binding signal,[6],"8.78 upbm affinity estimate (log intensity, higher = more binding, comparable within an allelic series)"
same,binding signal,[7],"8.81 upbm affinity estimate (log intensity, higher = more binding, comparable within an allelic series)"
CGCGGCAC,binding signal,[5],"6.77 upbm affinity estimate (log intensity, higher = more binding, comparable within an allelic series)"
same,binding signal,[6],"7.02 upbm affinity estimate (log intensity, higher = more binding, comparable within an allelic series)"
same,binding signal,[7],"7.21 upbm affinity estimate (log intensity, higher = more binding, comparable within an allelic series)"
